Inconclusive results are not listed. Activity calls are given as the source filed them. Unless noted, calls come from the whole dose curve; as a rule, active = well fitted curve in the direction sought with a large enough effect; inconclusive = small, poorly fitted or top-dose-only effect, or another doubt; inactive = no such curve, though single readings can be large; an effect the other way counts as inactive or inconclusive.
Tests used:
[1] = target: Estrogen receptor (Homo sapiens) (UniProt P03372); assay: qHTS assay for small molecule agonists of estrogen receptor alpha signaling (AID 588514; calls by dose curve;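 note: 0% = vehicle only and 100% = reference agonist; nearly all actives have a fitted effect of over 70% in size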)
How it was run: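 EC50 and efficacy came from Hill fits of beta-lactamase reporter signal (CCF4 dye, 2 h at room temperature) scaled between DMSO and 20 nM 17-beta-estradiol. Agonist mode: HEK293 ER-alpha-UAS-bla cells in charcoal/dextran-stripped serum medium, 18 h compound exposure at 37 C.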

[2] = target: Glucocorticoid receptor (Homo sapiens) (UniProt P04150); assay: qHTS assay for small molecule agonists of glucocorticoid receptor signaling (AID 588532; active = well fitted curve in the direction sought with a large enough effect in the signal ratio, with a control signal flat; the % refers to the signal ratio;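 note: 100% = dexamethasone at 0.1 µM and 0% = DMSO only wells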); settings: HeLa MMTV-bla, beta-lactamase ratio, agonist, 18 h; activation: stronger effect = higher value, percent of dexamethasone control, DMSO zero
How it was run: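 Quantitative HTS using CellSensor MMTV-bla HeLa cells in charcoal/dextran-treated serum; compounds tested up to 92 uM. After 18 h at 37 C, CCF4 dye reported reporter induction.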

[3] = target: Peroxisome proliferator-activated receptor delta (Homo sapiens) (UniProt Q03181); assay: qHTS assay for small molecule agonists of peroxisome proliferator-activated receptor delta signaling (AID 588534; calls by dose curve;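 note: 0% = DMSO basal wells and 100% = positive control agonist at 10 µM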)
How it was run: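 Agonist-mode beta-lactamase reporter readout (CCF4 dye, 2 h at RT) after 18 h at 37 °C exposure to a titration; Hill-equation fitting gave EC50 and maximal response.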

[4] = target: Peroxisome proliferator-activated receptor gamma (Homo sapiens) (UniProt P37231); assay: qHTS assay for small molecule agonists of peroxisome proliferator-activated receptor gamma signaling (AID 588536; active = well fitted curve in the direction sought with a large enough effect in the signal ratio, with a control signal flat, not every such curve was filed as active; the % refers to the signal ratio;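 note: 0% = DMSO basal wells and 100% = rosiglitazone at 2 µM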)
How it was run: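 Using GeneBLAzer HEK293 cells, response was quantified by CCF4 fluorescence and normalized between basal DMSO (0%) and rosiglitazone 2 uM (100%); curves yielded half-maximal stimulation concentration and efficacy.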

[5] = target: Retinoic acid receptor RXR-alpha (Homo sapiens) (UniProt P19793); assay: qHTS assay for small molecule agonists of retinoid X receptor alpha signaling (AID 588544; calls by dose curve; note: potency is the fitted concentration of half-maximal effect;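 for activation: 0% = DMSO basal wells and 100% = reference agonist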)
[6] = target: Thyroid hormone receptor beta (Homo sapiens) (UniProt P10828); assay: qHTS assay for small molecule agonists of thyroid hormone receptor beta signaling (AID 588545; calls by dose curve)
How it was run: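 In this cell-based screen, titrated compounds act on HEK 293 cells held in medium with 2% charcoal/dextran FBS, NEAA and pyruvate for 18 hrs at 37 C. Responses are expressed relative to T3 (10 nM) as 100% and basal DMSO as 0%.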

[7] = qHTS assay for small molecule antagonists of retinoid X receptor alpha signaling (AID 588546; active = well fitted inhibition curve with a large enough effect in the signal ratio, with a control signal flat, not every such curve was filed as active; the % refers to the signal ratio;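 note: cells stimulated with 9-cis-retinoic acid as agonist; % is set by controls: 0 for no effect and ±100 for the full control effect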); settings: HEK293T RXRa-UAS-bla, beta-lactamase ratio, antagonist mode; measured here: W530 green channel, cytotoxicity proxy
How it was run: (§1)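 Beta-lactamase reporter inhibition, read as CCF4 fluorescence ratio (ex 405, em 460/530 nm) after 2 h at RT. HEK293T UAS-bla cells, 2500/well, were stimulated with 9-cis-RA at 500 or 100 nM final alongside test compound for 18 h at 37 C.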

[8] = target: Retinoic acid receptor RXR-alpha (Homo sapiens) (UniProt P19793); assay: as above; settings: HEK293T RXRa-UAS-bla, beta-lactamase ratio, antagonist mode
How it was run: as §1

[9] = qHTS assay for small molecule activators of the p53 signaling pathway (AID 651743; active = well fitted activation curve with a large enough effect in the signal ratio, not every such curve was filed as active; the % refers to the signal ratio; note: series mostly up to about 92 µM; % of control where 0% means no effect); settings: HCT-116 p53RE-bla, beta-lactamase FRET ratio, 16 h; activation: stronger effect = higher value
How it was run: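 After 16 hours compound treatment at 37 C, HCT-116 cells stably expressing p53RE-driven beta-lactamase were loaded with LiveBLAzer B/G FRET substrate for 2 hours at room temperature. Fluorescence intensity served as the p53 activation read-out.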

[10] = qHTS assay for environmental chemicals that activate the Aryl hydrocarbon Receptor (AhR) signaling pathway (AID 651777); settings: 1A2-DRE human hepatoma cells, luciferase, 24 h; activation: stronger effect = higher value; note: % of control where 0% means no effect; nearly all actives have a fitted effect of over 15% in size
How it was run: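 Human hepatoma 1A2-DRE cells, stably carrying a dioxin response element and CYP1A2 promoter driving luciferase, were exposed to compounds for 24 hr at 37 C and 5% CO2. Luciferase signal was then read after 30 min One-Glo at room temperature.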

[11] = target: Peroxisome proliferator-activated receptor alpha (Homo sapiens) (UniProt Q07869); assay: qHTS assay for small molecule agonists of the peroxisome proliferator-activated receptor alpha (PPARalpha) signaling pathway (AID 651778); settings: PathHunter PPARalpha complementation, chemiluminescence, 6 h; max response: stronger effect = higher value; note: potency is the fitted concentration of half-maximal effect; for max response: % of control where 0% means no effect
How it was run: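 Chemiluminescence from complemented enzyme reported PPARalpha activation in cells after 6 hr of compound treatment at 37 C. The detection reagent was incubated for 60 min at room temperature, and compounds were scored as agonists.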

[12] = qHTS assay for small molecule agonists of the antioxidant response element (ARE) signaling pathway measured by Nrf2-dependant transcriptional activity (AID 720636; active = well fitted curve in the direction sought with a large enough effect in the repeat runs; an effect the other way counts as inactive or inconclusive; note: % of control where 0% means no effect)
How it was run: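 ARE-luc HepG2 cells carrying an Nrf2-responsive luciferase reporter were plated in medium with 1% dialyzed FBS, left 6 hr at 37 C to attach, then exposed to compound for 16 hr. Luciferase luminescence was read after ONE-Glo addition.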

[13] = qHTS assay for small molecule agonists of the antioxidant response element (ARE) signaling pathway measured by Nrf2-dependant transcriptional activity - cell viability counter screen (AID 720653; active = well fitted curve in the direction sought with a large enough effect in the repeat runs; an effect the other way counts as inactive or inconclusive; note: potency is the fitted concentration of half-maximal effect; for max response: % is set by controls: 0 for no effect and ±100 for the full control effect); settings: ARE-bla HepG2 viability, CellTiter-Glo ATP luminescence, 16 h; max response: stronger effect = lower value
How it was run: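 Cytotoxicity counter screen: intracellular ATP quantified by CellTiter-Glo luminescence in the same ARE-bla HepG2 plates, after 16 h compound exposure and a 2 h beta-lactamase substrate step.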

[14] = qHTS assay for cell viability of HEK293 cells (AID 743288); settings: ATP luminescence (CellTiter-Glo), 18 h; max response: stronger effect = lower value; note: nearly all actives have a fitted effect of over 50% in size; note: potency is the fitted concentration of half-maximal effect; for max response: % is set by controls: 0 for no effect and ±100 for the full control effect
How it was run: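 HEK293, 18 h, 37 C, ATP luminescence. Cells at 2,000/well were allowed at least 5 h to settle before dosing; CellTiter-Glo developed 30 min at RT.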

[15] = qHTS assay for cell viability of the p53RE-bla HCT-116 cell line (AID 743292); note: % is set by controls: 0 for no effect and ±100 for the full control effect; nearly all actives have a fitted effect of over 55% in size
How it was run: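 CellSensor p53RE-bla HCT-116 cells, 4,000/well, preincubated 5 h at 37 C, then exposed to compounds in DMSO for 16 h at 37 C. Viability read as CellTiter-Glo luminescence (intracellular ATP) after 30 min at room temperature.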

[16] = target: Nuclear receptor subfamily 1 group I member 2 (Rattus norvegicus) (UniProt Q9R1A7); assay: qHTS assay for small molecule activators of the rat pregnane X receptor (rPXR) signaling pathway (AID 651751; call rule not given here; note: 0% is about no effect); settings: rPXR reporter cells, luciferase (One-Glo), 24 h
[17] = target: Peroxisome proliferator-activated receptor delta (Homo sapiens) (UniProt Q03181); assay: qHTS assay for small molecule antagonists of peroxisome proliferator-activated receptor delta signaling (AID 588535; active = well fitted inhibition curve with a large enough effect in the signal ratio, with a control signal flat, not every such curve was filed as active; the % refers to the signal ratio)
How it was run: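 Titrations were run on PPAR-delta-UAS-bla HEK293T cells in charcoal/dextran-stripped serum, incubated 18 h at 37 C. CCF4 fluorescence (460/530 nm) after 2 h RT; Hill equation yields IC50 and maximal response.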

[18] = target: Vitamin D3 receptor (Homo sapiens) (UniProt P11473); assay: qHTS assay for small molecule agonists of vitamin D receptor signaling (AID 588543; calls by dose curve;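 note: 0% = DMSO basal and 100% = reference agonist control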)
How it was run: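 Measured: β-lactamase reporter activity (CCF4, 405 nm excitation, 460/530 nm emission) in HEK293T VDR-UAS-bla cells after 16 h compound exposure at 37 °C. Normalization against 50 nM 1α,25-dihydroxyvitamin D3 and DMSO; Hill-fit EC50.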

[19] = target: Vitamin D3 receptor (Homo sapiens) (UniProt P11473); assay: qHTS assay for small molecule antagonists of vitamin D receptor signaling (AID 588541; calls by dose curve;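 note: receptor activated by calcitriol during compound treatment; series mostly up to about 77 µM; % is set by controls: 0 for no effect and ±100 for the full control effect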)
How it was run: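 Antagonist-mode beta-lactamase reporter assay: HEK293T VDR-UAS-bla cells were exposed to titrated compound alongside 1-alpha,25-dihydroxyvitamin D3 at 3 nM final for 16 h. Values were normalized to the 50 nM agonist control and DMSO basal, with IC50 and efficacy from Hill equation fits.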

[20] = qHTS assay for small molecule activators of the nuclear factor-kappa B (NF-kB) signaling pathway (AID 651749; active = well fitted activation curve with a large enough effect in the signal ratio; the % refers to the signal ratio; note: series mostly up to about 77 µM; % of control where 0% means no effect); settings: NF-kB-bla ME-180 cells, beta-lactamase FRET ratio, 16 h; activation: stronger effect = higher value
How it was run: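 Activation measured after 16 hr compound treatment at 37C, 5% CO2, of 2,000 ME-180 cells/well stably expressing an NF-kB response element–driven beta-lactamase reporter, via FRET-disruption fluorescence.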

Chain of Peroxisome proliferator-activated receptor alpha (Homo sapiens) (Q07869 whole entry, looked up): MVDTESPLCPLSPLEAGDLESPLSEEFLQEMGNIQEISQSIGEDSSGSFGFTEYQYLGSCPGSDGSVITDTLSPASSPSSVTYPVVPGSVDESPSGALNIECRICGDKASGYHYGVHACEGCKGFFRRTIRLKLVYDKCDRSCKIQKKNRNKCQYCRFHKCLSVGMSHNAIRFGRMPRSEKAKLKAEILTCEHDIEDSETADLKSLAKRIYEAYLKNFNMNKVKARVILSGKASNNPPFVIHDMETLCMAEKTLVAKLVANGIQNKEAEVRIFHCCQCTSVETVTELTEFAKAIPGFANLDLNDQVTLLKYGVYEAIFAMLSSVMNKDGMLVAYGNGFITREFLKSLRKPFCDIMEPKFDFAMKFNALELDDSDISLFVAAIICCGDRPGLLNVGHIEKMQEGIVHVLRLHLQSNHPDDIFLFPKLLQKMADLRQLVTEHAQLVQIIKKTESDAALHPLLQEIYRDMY
Chain of Glucocorticoid receptor (Homo sapiens) (P04150 whole entry, looked up): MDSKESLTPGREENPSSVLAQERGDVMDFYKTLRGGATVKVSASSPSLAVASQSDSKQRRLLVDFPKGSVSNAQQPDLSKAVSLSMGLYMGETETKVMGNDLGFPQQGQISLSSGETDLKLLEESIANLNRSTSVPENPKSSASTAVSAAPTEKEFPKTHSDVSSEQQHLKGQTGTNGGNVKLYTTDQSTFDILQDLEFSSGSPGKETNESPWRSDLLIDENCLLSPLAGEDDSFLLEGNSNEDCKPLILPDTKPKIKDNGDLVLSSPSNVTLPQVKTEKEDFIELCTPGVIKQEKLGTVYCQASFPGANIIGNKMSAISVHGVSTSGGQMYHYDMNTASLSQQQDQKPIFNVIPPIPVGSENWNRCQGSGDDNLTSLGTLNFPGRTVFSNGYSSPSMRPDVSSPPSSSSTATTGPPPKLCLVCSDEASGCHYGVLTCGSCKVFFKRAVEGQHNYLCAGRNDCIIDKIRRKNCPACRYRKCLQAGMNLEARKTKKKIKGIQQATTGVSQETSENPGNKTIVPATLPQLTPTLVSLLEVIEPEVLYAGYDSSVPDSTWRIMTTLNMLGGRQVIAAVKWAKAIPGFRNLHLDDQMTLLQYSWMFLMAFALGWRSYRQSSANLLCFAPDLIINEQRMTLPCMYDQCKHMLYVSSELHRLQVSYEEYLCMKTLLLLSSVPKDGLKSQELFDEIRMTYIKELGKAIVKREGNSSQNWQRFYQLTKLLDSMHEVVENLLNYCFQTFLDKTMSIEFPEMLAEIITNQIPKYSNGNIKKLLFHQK
Chain of Nuclear receptor subfamily 1 group I member 2 (Rattus norvegicus) (Q9R1A7 whole entry, looked up): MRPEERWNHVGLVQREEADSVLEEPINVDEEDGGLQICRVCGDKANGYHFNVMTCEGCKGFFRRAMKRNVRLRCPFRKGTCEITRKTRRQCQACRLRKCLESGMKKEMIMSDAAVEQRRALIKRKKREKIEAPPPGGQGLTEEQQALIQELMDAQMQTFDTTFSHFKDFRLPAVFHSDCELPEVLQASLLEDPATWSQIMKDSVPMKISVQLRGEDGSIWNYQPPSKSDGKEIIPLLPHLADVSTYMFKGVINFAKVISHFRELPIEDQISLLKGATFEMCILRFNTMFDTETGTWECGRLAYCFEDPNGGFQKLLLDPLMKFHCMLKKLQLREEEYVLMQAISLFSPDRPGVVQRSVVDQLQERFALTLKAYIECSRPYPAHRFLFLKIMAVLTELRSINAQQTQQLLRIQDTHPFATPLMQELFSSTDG
Chain of Estrogen receptor (Homo sapiens) (P03372 whole entry, looked up): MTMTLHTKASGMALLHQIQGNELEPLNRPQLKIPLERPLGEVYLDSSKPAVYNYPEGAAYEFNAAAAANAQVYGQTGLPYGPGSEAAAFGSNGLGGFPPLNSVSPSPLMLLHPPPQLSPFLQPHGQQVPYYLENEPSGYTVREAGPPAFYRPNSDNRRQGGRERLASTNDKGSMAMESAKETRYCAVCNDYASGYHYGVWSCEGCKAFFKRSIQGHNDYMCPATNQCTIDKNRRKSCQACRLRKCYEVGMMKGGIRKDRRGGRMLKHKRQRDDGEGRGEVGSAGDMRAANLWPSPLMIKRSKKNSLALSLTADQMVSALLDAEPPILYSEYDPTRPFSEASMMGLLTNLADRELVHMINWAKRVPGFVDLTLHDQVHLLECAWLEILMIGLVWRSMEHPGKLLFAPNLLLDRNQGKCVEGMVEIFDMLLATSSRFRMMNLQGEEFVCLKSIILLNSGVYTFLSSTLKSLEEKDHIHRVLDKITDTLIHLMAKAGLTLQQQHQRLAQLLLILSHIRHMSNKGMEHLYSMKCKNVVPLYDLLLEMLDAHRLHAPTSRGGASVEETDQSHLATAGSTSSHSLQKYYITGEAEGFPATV
Chain of Peroxisome proliferator-activated receptor delta (Homo sapiens) (Q03181 whole entry, looked up): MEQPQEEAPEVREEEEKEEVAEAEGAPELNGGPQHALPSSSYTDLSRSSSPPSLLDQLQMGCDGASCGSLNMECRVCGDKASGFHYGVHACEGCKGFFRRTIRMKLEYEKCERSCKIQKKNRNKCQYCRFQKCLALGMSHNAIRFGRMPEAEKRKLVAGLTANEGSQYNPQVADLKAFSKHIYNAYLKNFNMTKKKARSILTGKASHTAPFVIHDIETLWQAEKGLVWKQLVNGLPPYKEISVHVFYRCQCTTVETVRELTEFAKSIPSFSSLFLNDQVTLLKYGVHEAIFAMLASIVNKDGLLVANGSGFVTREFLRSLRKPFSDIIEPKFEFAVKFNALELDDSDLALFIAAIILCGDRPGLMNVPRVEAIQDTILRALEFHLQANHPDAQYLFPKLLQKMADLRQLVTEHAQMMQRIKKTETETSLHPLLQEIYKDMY
Chain of Retinoic acid receptor RXR-alpha (Homo sapiens) (P19793 whole entry, looked up): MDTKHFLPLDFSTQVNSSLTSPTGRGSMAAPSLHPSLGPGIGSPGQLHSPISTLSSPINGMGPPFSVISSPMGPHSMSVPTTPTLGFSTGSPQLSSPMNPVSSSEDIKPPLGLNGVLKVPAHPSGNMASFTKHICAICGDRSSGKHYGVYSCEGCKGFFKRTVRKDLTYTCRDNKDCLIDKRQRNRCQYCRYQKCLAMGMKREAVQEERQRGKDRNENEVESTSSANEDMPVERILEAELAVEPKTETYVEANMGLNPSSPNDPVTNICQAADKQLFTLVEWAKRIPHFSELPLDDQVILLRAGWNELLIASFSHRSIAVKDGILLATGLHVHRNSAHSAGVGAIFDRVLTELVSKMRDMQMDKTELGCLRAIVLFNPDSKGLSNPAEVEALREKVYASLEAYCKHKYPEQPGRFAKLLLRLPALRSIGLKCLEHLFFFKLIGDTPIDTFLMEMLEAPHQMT
Chain of Thyroid hormone receptor beta (Homo sapiens) (P10828 whole entry, looked up): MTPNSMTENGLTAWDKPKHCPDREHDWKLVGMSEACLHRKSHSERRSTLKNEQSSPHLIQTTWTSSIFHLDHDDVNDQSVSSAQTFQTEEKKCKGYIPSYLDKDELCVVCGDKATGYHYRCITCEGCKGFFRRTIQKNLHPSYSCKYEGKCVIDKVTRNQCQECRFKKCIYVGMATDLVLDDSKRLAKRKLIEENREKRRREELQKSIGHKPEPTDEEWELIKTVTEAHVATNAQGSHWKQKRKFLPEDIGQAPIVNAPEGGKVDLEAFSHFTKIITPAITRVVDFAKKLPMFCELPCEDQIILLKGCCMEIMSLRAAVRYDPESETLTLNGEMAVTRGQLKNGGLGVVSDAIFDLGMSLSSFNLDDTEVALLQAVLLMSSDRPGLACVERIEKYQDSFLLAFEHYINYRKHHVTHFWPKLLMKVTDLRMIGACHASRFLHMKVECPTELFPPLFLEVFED
Chain of Vitamin D3 receptor (Homo sapiens) (P11473 whole entry, looked up): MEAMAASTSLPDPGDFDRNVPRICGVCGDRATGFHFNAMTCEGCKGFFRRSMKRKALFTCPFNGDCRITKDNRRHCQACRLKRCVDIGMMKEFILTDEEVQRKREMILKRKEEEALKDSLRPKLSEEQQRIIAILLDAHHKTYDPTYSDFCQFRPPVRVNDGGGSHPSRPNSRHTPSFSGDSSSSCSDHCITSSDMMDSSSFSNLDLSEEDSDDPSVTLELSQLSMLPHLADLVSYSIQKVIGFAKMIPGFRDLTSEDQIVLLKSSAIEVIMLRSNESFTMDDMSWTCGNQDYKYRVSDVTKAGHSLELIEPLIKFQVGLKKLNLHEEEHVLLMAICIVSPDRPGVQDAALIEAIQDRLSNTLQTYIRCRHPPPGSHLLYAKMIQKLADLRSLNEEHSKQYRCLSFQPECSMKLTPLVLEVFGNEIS
Chain of Peroxisome proliferator-activated receptor gamma (Homo sapiens) (P37231 whole entry, looked up): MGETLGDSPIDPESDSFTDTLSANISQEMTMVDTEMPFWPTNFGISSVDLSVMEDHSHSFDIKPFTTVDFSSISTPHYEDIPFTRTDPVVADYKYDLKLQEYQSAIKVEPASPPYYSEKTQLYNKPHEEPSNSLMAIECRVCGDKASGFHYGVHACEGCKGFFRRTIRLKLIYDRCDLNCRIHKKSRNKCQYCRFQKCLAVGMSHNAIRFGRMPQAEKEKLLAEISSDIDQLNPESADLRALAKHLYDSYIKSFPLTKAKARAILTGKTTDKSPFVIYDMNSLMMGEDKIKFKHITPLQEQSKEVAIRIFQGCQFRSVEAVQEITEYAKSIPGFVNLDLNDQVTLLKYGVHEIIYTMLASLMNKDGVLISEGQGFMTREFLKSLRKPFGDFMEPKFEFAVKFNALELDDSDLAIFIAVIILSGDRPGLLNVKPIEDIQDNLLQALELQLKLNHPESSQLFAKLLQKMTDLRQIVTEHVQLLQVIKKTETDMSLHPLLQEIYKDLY

O=C(NC(=O)c1c(F)cccc1F)Nc1cc(Cl)c(OC(F)(F)C(F)F)c(Cl)c1
inactive: Potency [1] | activation [2] 12.6% | outcome [3] | Potency [4] | Potency [5] | Potency [6] | max response [8] 21.4% | activation [9] -1.27% | activation [10] 0.0082% | max response [11] -1.91% | Potency [12] | max response [13] -11.1% | max response [14] -28.3% | Potency [15] | max response [16] -0.359%
-11.9%: max response [7]

CC(C)C1(C)N=C(c2ncccc2C(=O)O)NC1=O (stereo not given)
inactive: Potency [1] | activation [2] 0.632% | Potency [17] | Potency [4] | outcome [18] | Potency [5] | max response [8] -0.742% | activation [9] -4.94% | activation [10] -1.56% | max response [11] -1.4% | Potency [12] | max response [13] -6.07% | max response [14] 8% | Potency [15] | max response [16] -3.34%
-22%: max response [7]

CCC[CH2][Sn]([Cl])([CH2]CCC)[CH2]CCC
inactive: Potency [1] | activation [2] -5.41% | activation [10] 8.68% | max response [11] 2.3%
active: Potency [5] 0.398 µM | Potency [14] 50.1 µM

COc1cc(OC)nc(NC(=O)NS(=O)(=O)c2ncccc2OCC(F)(F)F)n1
inactive: Potency [1] | activation [2] 3.36% | Potency [17] | Potency [4] | Potency [19] | Potency [5] | max response [8] -28.8% | activation [9] -0.487% | activation [20] -0.186% | activation [10] 1.59% | max response [11] -0.694% | Potency [12] | max response [13] -8.5% | max response [14] -8.98% | Potency [15] | max response [16] -1.56%
-1.53%: max response [7]

CCOP(=O)(OCC)OC(Cl)C(Cl)(Cl)Cl (stereo not given)
inactive: Potency [1] | activation [2] -1.92% | outcome [3] | Potency [17] | outcome [18] | Potency [5] | Potency [6] | max response [8] -17.2% | activation [9] -3.88% | activation [20] 1.4% | activation [10] 2.83% | max response [11] -2.65% | max response [13] -17.4% | max response [14] -7.64% | Potency [15] | max response [16] 2.92%
-13.7%: max response [7]

Clc1ccc(C2(Cn3cncn3)CC(Br)CO2)c(Cl)c1 (stereo not given)
inactive: Potency [1] | activation [2] -0.813% | outcome [3] | Potency [17] | Potency [4] | Potency [19] | outcome [18] | Potency [5] | Potency [6] | max response [8] -17.6% | activation [9] 1.75% | activation [20] -2.79% | activation [10] 0.536% | max response [11] 0.204% | Potency [12] | max response [13] -3.86% | max response [14] -20.3% | Potency [15]
-1.33%: max response [7]

CCCCCCCCCCCCCCC(Br)C(=O)O (stereo not given)
inactive: Potency [1] | activation [2] -1.04% | Potency [19] | max response [8] -14.5% | activation [20] 5.98% | activation [10] -0.608% | max response [13] 1.85% | max response [14] 3.54% | max response [16] -4.78%
active: Potency [5] 31.6 µM | Potency [11] 14.1 µM
6.53%: max response [7]

O=S(=O)(c1ccc(Cl)cc1)c1cc(Cl)c(Cl)cc1Cl
inactive: Potency [1] | activation [2] 0.889% | Potency [19] | outcome [18] | activation [9] 8.22% | activation [20] 1.59% | activation [10] -2.98% | max response [11] -3.59% | max response [13] -29.2% | max response [14] -31.9% | Potency [15]

CCOP(=S)(OCC)SCn1c(=O)oc2cc(Cl)ccc21
inactive: Potency [1] | activation [2] 0.851% | Potency [4] | outcome [18] | Potency [6] | activation [9] 2.68% | max response [11] -0.132% | max response [13] -8.7% | max response [14] -28.2% | Potency [15]

O=[N+]([O-])c1ccc(Cl)c([N+](=O)[O-])c1
active: Potency [13] 44.7 µM | Potency [14] 50.1 µM
inactive: Potency [1] | activation [2] 0.437% | outcome [3] | activation [10] -11.5% | max response [11] -3.79% | Potency [12] | Potency [15] | max response [16] -13.5%

CCC(C)(NC(=O)c1cc(Cl)c(C)c(Cl)c1)C(=O)CCl (stereo not given)
inactive: Potency [1] | activation [2] -7.44% | outcome [3] | Potency [17] | Potency [4] | Potency [6] | activation [9] 14.9% | activation [20] -0.168% | activation [10] 1.89% | max response [11] 0.829% | max response [14] -19.8% | Potency [15] | max response [16] 1.32%

O=C1c2ccccc2C(=O)C1C(=O)C(c1ccccc1)c1ccc(Cl)cc1 (stereo not given)
-2.15%: max response [7]
inactive: Potency [1] | activation [2] -5.26% | outcome [3] | Potency [17] | Potency [4] | Potency [19] | outcome [18] | Potency [5] | Potency [6] | max response [8] 36.5% | activation [20] -3.47% | activation [10] 3.58% | max response [11] -1.87% | Potency [12] | max response [13] -33.5% | max response [14] -28.8% | Potency [15] | max response [16] 10.4%

CCC(C)(C)c1ccc(O)c(C(C)(C)CC)c1
active: Potency [11] 35.5 µM
-12.2%: max response [7]
inactive: Potency [1] | activation [2] 5.63% | outcome [3] | Potency [17] | Potency [4] | outcome [18] | max response [8] 0.417% | activation [9] -0.913% | activation [10] -1.01% | Potency [12] | max response [14] -2.63% | max response [16] 3.81%

— PubChem BioAssay (NCATS)
